# Measured values published in PubChem BioAssay (EPA / NIEHS).
# Active and inactive are the calls of the source. Rule for the calls: active = hit-call score of the fitted dose curve at least 0.9, where 1 is the maximum; inactive = score below 0.9.
# Read-out: Cyclin Dependent Kinase Inhibitor 1A (CDKN1A), CDKN1A (gene 1026)
# Assay: LTEA_HepaRG_CDKN1A: Life Technologies and Expression Analysis (LTEA) Assay for Cyclin Dependent Kinase Inhibitor 1A (CDKN1A) using HepaRG (AID 2283450)
# Settings: mRNA level, 48 h; actives raise or lower the signal
# Method: LTEA_HepaRG is a cell based, multiplexed-readout assay that uses HepaRG, a human liver cell line, with measurements taken at 48 hours after chemical dosing on a 96-well plate.LTEA_HepaRG_CDKN1A is one of 102 assay component(s) measured in the LTEA HepaRG cell culture assay. It is a marker of Cell proliferation, survival, death.Data from the assay component LTEA_HepaRG_CDKN1A was analyzed into 1 endpoint. This assay endpoint, LTEA_HepaRG_CDKN1A, was analyzed with bidirectional fitting relative to DMSO as the negative control and baseline of activity. Using a type of inducible reporter, measures of mRNA induction for gain or loss-of-signal activity can be used to understand regulation of transcription factor activity. To generalize the intended target to other relatable targets, this assay endpoint is annotated to the cell cycle intended target family, where the subfamily is Cell proliferation, survival, death.
# A total of 1060 chemcials from the ToxCast library were tested in eight-point concentration-response experiments. Cell culture and cytotoxicity assays were conducted at Thermo Fisher Scientific's Custom Services facility (Madison, WI). A single lot of human HepaRG cells (Thermo Fisher Scientific, Frederick, MD) was used for the cell culture experiments. 96-well format collagen type I coated plates of human HepaRG cells were prepared using established methods. Briefly, cryopreserved HepaRG cells were thawed, plated at a density of approximately 100,000 cells/well in HepaRG Thaw, Plate, and General Purpose media (HPRG770, Thermo Fisher Scientific), and incubated for 48 hours. 0.5% DMSO was selected as vehicle control to balance the requisite need of DMSO in HepaRG cultures to maintain differentiation (for example, baseline metabolism, proportions of hepatocytes vs. cholangiocytes), while enabling further hepatic receptor pathway activation (for example, PXR and CAR) in response to chemical exposure. 48 hours after plating, the culture medium was replaced with HepaRG Serum-Free Incudtion Media. Cells were exposed to each test chemical in duplicate and maintained in CO2 incubators for another 48 hours. Chemical plates were thawed to room temperature and 200x concentrations of treatment groups were prepared. 8-point conentration-reponse curves were made with the highest exposure at 100 uM, followed by half-log dilutions, all in 0.5% DMSO. Each test plate contained variouse controls, induction positive controls (1mM phenobarbital), cytotoxicity positive controls ([…] aflatoxin B1), vehicle controls (0.5% DMSO), and total lysis controls (0.5% DMSO). Cell morphology images were taken using an Essen IncuCyte FLR automated microscope, with six 96-well plates imaged in about 24 minutes. Images were captured and exported and JPEG files. Spent culture media was transfered to black-well plates for the LDH assay, and remaining media was sorted at -80 C for later use. Cells were treated with RLT buffer and frozen until shipped for gene expression analysis. Total RNA was isolated from the cell suspension in 75 uL of Buffer RLT (Qiagen, Germantown, MD 20874) by Quintiles/Expression Analysis (Durham, NC) using a custom isolation procedure. Total RNA from each plate well was transferred to a preamplification plate. Fluidigm's 96.96 Dynamic ArrayTM (Fluidigm, Amsterdam, the Netherlands) technology was used for gene expression analyses by quantitative reverse transcription polymerase chain reaction (qRT-PCR, performed by Quintiles/Expression Analysis, Durham, NC)89. Standard TaqManTM Assays (Applied Biosystems/ThermoFisher Scientific, Foster City, CA) were used to assess the expression of 93 genes selected based on their selectivity and sensitivity to important hepatic receptors known to be modulated by environmental chemicals; importance in human hepatocyte functionality; and hepatotoxicity. […]
SMILES,outcome,AC50
CC(C)NC(=O)N1CC(=O)N(c2cc(Cl)cc(Cl)c2)C1=O,inactive,
CC(C)=CC1C(C(=O)OCc2coc(Cc3ccccc3)c2)C1(C)C (stereo not given),inactive,
Cc1nc(N(C)C)nc(OC(=O)N(C)C)c1C,inactive,
Clc1nc(Cl)nc(Nc2ccccc2Cl)n1,inactive,
Cc1c(COC(=O)[C@@H]2[C@H](/C=C(\Cl)C(F)(F)F)C2(C)C)cccc1-c1ccccc1,inactive,
CCN(CC)c1nc(C)cc(OP(=S)(OC)OC)n1,inactive,
CCN(CC)C(=O)C(C)Oc1cccc2ccccc12 (stereo not given),inactive,
O=P(O)(O)CCCl,,0.373 µM (active)
CO/N=C(/C1=NOCCO1)c1ccccc1Oc1ncnc(Oc2ccccc2Cl)c1F,,28.5 µM (active)
C=C(C)CN(CC)c1c([N+](=O)[O-])cc(C(F)(F)F)cc1[N+](=O)[O-],inactive,
CCC(C)n1c(=O)[nH]c(C)c(Br)c1=O (stereo not given),inactive,
COC(=O)N(C(=O)N1CO[C@@]2(C(=O)OC)Cc3cc(Cl)ccc3C2=N1)c1ccc(OC(F)(F)F)cc1,inactive,
COP(=O)(OC)O/C(C)=C/C(=O)N(C)C,inactive,
C=CCOC(=O)C(C)(C)OC(=O)c1cc(-n2c(=O)cc(C(F)(F)F)n(C)c2=O)ccc1Cl,inactive,
Nc1cnn(-c2ccccc2)c(=O)c1Cl,inactive,
CNC(=O)Oc1cccc2ccccc12,inactive,
CC(C)(C)C(=O)C(Oc1ccc(Cl)cc1)n1cncn1 (stereo not given),inactive,
OC(c1ccc(Cl)cc1)(c1ccc(Cl)cc1)C(Cl)(Cl)Cl,,83.7 µM (active)
Cc1cc(C)nc(Nc2ccccc2)n1,inactive,
COC(=O)NC(=S)Nc1ccccc1NC(=S)NC(=O)OC,inactive,

SMILES,outcome,AC50
CC1(C)CCC(=Cc2ccc(Cl)cc2)C1(O)Cn1cncn1 (stereo not given),inactive,
CCSC(=O)N1CCCCCC1,inactive,
CCCN(CC)CC1COC2(CCC(C(C)(C)C)CC2)O1 (stereo not given),inactive,
CCOP(=S)(OCC)Oc1nc(Cl)n(C(C)C)n1,inactive,
O=C(Nc1ccccc1-c1ccc(Cl)cc1)c1cccnc1Cl,inactive,
CS(=O)(=O)c1ccc(C(=O)C2C(=O)CCCC2=O)c([N+](=O)[O-])c1,inactive,
CC(C)C1(C)N=C(c2ncccc2C(=O)O)NC1=O (stereo not given),inactive,
O=c1n(Cl)c(=O)n(Cl)c(=O)n1Cl,inactive,
CSC(=O)c1c(C(F)F)nc(C(F)(F)F)c(C(=O)SC)c1CC(C)C,inactive,
CNC(=O)N(C)c1nnc(C(C)(C)C)s1,inactive,
Cc1ccc(N=CN(C)C=Nc2ccc(C)cc2C)c(C)c1,inactive,
COCC(C)N(C(=O)CCl)c1c(C)csc1C (stereo not given),inactive,
COc1ccc(-c2ccccc2)cc1NNC(=O)OC(C)C,inactive,
CCOc1nc(C(Cl)(Cl)Cl)ns1,inactive,
COc1cc(Cl)c(OC)cc1Cl,inactive,
Clc1cccc(C(Cl)(Cl)Cl)n1,inactive,
COP(=S)(OC)Oc1ccc([N+](=O)[O-])c(C)c1,inactive,
CCOc1cc(C(C)(C)C)ccc1C1COC(c2c(F)cccc2F)=N1 (stereo not given),inactive,
CN/C(=N\[N+](=O)[O-])NCc1cnc(Cl)s1,inactive,
COc1cc(OC)nc(NC(=O)NS(=O)(=O)c2ncccc2OCC(F)(F)F)n1,inactive,
